Experimental data taken from PubChem BioAssay AID588335 (The Scripps Research Institute Molecular Screening Center, 2011).
Out of some 360,000 compounds screened, about 4,500 (1.2%) were called active. What follows is part of a selection rich in actives, with near analogues and random picks from the rest. Values without a mark were called inactive. Cut-off read from the data, not from the text of the source: active = inhibition above about 30%; inactive = the rest.

experiment: inhibition of GDH and TPI enzymes – biochemical, absorbance, full deck, artefact control for M. tuberculosis FBA inhibitor project, primary screen (AID 588335); conditions: GDH-TPI coupled enzyme counterscreen, NADH absorbance; at 4.8 µM; active compounds read high;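 note: 0% = DMSO wells and 100% = wells lacking the enzyme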

| Compound | inhibition |
| --- | --- |
| O=[N+]([O-])c1ccc2oc(-c3cccc(O)c3)nc2c1 | 15.8% |
| O=C1Nc2ccc([N+](=O)[O-])cc2C1=Nc1cccc(CO)c1 | 15.1% |
| CCCOc1ccc2c3c(c(=O)oc2c1OCCC)CCC3 | 13.5% |
| Cc1ccccc1N1CC(c2nc3ccccc3[nH]2)CC1=O (stereo not given) | 2.42% |
| CN(C)CCn1c(=S)[nH]c2ccc(Cl)cc2c1=O | 32.9% (active) |
| O=C(CN1C(=O)NC2(CCCCCC2)C1=O)Nc1ccc([N+](=O)[O-])cc1 | 22.4% |
| O=C(O)C1CCCN1S(=O)(=O)c1ccc2c(c1)CCC2 (stereo not given) | -0.82% |
| CCn1c(NC(=O)c2ccccc2)c(-c2cccs2)c(=O)c2ccccc21 | 32% (active) |
| CCOC(=O)c1c(C)[nH]c(C)c1C(=O)CSc1nc(N)cc(N)n1 | 5.66% |
| CC(C(=O)N(C)CC(=O)Nc1ccccc1C(F)(F)F)N1C(=O)c2ccccc2C1=O (stereo not given) | -1.08% |
| COc1ccc(Cl)cc1C=CC=NNC(=O)c1ccncc1 | 50% (active) |
| COCCN(CCOC)S(=O)(=O)c1ccc(/C(O)=C(\C#N)c2nc3ccccc3[nH]2)cc1 | 42.7% (active) |
| COc1ccccc1CC(=O)Nc1ccc(S(=O)(=O)N2CCCC2)cc1 | 3.02% |
| COc1ccc2oc(C(=O)OCC(=O)N(CC(C)C)c3c(N)n(Cc4ccccc4)c(=O)[nH]c3=O)c(C)c2c1 | -3.6% |
| O=c1[nH]c(=S)n(C2CC2)c(O)c1/C=N/N1CCOCC1 | 16.2% |
| COc1cc(/C=N/NC(=O)c2ccc(N3CCCC3=O)cc2)ccc1O | 43.2% (active) |
| CN(C)c1ccc(-c2nnc(-c3cccnc3)o2)cc1 | 30% |
| CC(C=Cc1ccccc1)=NNS(=O)(=O)c1ccc([N+](=O)[O-])cc1 | 25.4% |
| CCc1ccc(C(=O)C(C)OC(=O)CN2C(=O)NC3(CCCC3)C2=O)cc1 (stereo not given) | 6.99% |
| Cc1cccc(C)c1NC(=O)CNC(=O)c1ccc(N2CCOCC2)c([N+](=O)[O-])c1 | 1.79% |
| O=C(CN1CCN(Cc2ccccc2)CC1)Nc1ccc(F)c(F)c1 | -9.79% |
| Cc1cccc(N2O[C@H]3C=CC2CCCC3)n1 | -10.9% |
| CC(NC(=O)C(=O)Nc1nccs1)c1ccccc1 (stereo not given) | 9.56% |
| CCOC(=O)c1ccc(N/C(=N/S(=O)(=O)c2ccccc2)c2ccccc2)cc1 | 10.9% |
| CC(C)CC1(C(=O)NCc2ccccn2)C=CCN1C(=O)c1ccccc1 (stereo not given) | 1.72% |
| CCOC(=O)c1sc(NC(=O)C2CSC3(C)CCC(=O)N23)nc1C (stereo not given) | 4.14% |
| COc1cccc(CNC(=O)COc2cc(O)c3c(c2)OC(C)(C)CC3=O)c1 | 0% |
| COc1ccc(CC(=O)Nc2cc(S(=O)(=O)N3CCCCC3)ccc2N2CCN(C)CC2)cc1 | -4.44% |
| O=C(N/N=C/c1c(O)n(C2CC2)c(=S)[nH]c1=O)c1ccccc1 | 25.8% |
| O=C(Cn1cc(/C=N/NC(=O)c2cccc(C(F)(F)F)c2)c2ccccc21)Nc1ccc(F)cc1 | 9.15% |
